NPR2 activator: GC-B (human) receptor activation; P20594; HEK293-GC-B cells, CNP EC30, cGMP TR-FRET; 0% at EC30 CNP, 100% saturating CNP; activation, % at 10 µM; actives 0.11% (n = 370,000); AID 1920062;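 active means activation at 10 µM reaching about 35% in either raw or pattern-adjusted values, limit read from the data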
ADAM10 inh: ADAM10 inhibition, QFRET primary screen | O14672 | recombinant ADAM10, EDANS/DABCYL FRET peptide cleavage, 3 h | inhibition, % at 7 µM | actives 0.62% (n = 370,000);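 active means inhibition above a per-campaign cutoff equal to the mean of compounds falling between control-based bounds plus 3 SD, cut at about 20% in these data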;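 further: 0% = DMSO wells while the 100% control is not disclosed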
GC-A act: GC-A (human) enzyme activation; P16066; actives 0.14% (n = 370,000); HEK293 GC-A cells, cGMP TR-FRET, EC30 ANP; 0% at EC30 ANP, 100% saturating ANP; activation, % at 10 µM; in the data active means activation above about 40%
ADAM17 inh: inhibits human ADAM17; P78536; recombinant ADAM17, EDANS/DABCYL FRET peptide cleavage; inhibition, % at 6.95 µM; actives 0.83% (n = 370,000); AID 720648;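 active means inhibition above the mean of compounds lying between control limits plus 3 SD, set per campaign, cut at about 8.5% in these data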;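 further: 0% = DMSO-only wells as the low control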
ADAM10 confirm: human ADAM10 inhibition, confirmation. AID 743208. ADAM10 QFRET peptide cleavage, EDANS fluorescence. shares compounds with ADAM10 inh. inhibition, % at 6.95 µM. actives 1% (n = 2,100);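 active means inhibition above about 20% chosen separately for each screening run, limit read from the data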;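 further: 0% = DMSO wells and 100% = marimastat wells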
ADAM17 ctr: inhibits human ADAM17 in ADAM10 exosite counter-screen. shares compounds with ADAM10 inh. ADAM17 QFRET peptide cleavage, EDANS fluorescence. inhibition, % at 6.95 µM. actives 0.5% (n = 2,100). AID 743214;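 active means mean triplicate inhibition above the solvent-only control wells' mean plus 3 SD, cut at about 12% in these data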;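 further: 0% = DMSO wells and 100% = marimastat wells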
ADAM10 counter: counter-screen for ADAM17 exosite inhibitors: inhibitors of human ADAM10. shares compounds with ADAM17 inh. recombinant ADAM10, EDANS/DABCYL FRET peptide cleavage, 3 h. inhibition, % at 6.95 µM. actives 47% (n = 2,900). AID 743256;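 active means mean inhibition over the triplicate runs exceeds the activity threshold set in the earlier primary screen, cut at about 20% in these data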;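 further: 0% = DMSO wells and 100% = marimastat wells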
ADAM17 confirm: confirmation of inhibitors of human ADAM17 | shares compounds with ADAM17 inh | recombinant ADAM17, EDANS/DABCYL QFRET peptide cleavage | inhibition, % at 6.95 µM | actives 65% (n = 2,900) | AID 743257;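 active means mean inhibition across replicates above the hit cutoff set in the primary screen, cut at about 8.5% in these data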;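 further: 0% = DMSO wells and 100% = marimastat wells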
* marks the source's active call; other numbers are inactive results; · = not tested or not shown. Most compounds without a hit are left out; they make up all but 1.3% or so of the library.

SMILES	NPR2 activator	ADAM10 inh	GC-A act	ADAM17 inh	ADAM10 confirm	ADAM17 ctr	ADAM10 counter	ADAM17 confirm
COc1ccc(Cl)cc1Nc1nc(NCCO)nc(N2CCCC2)n1	-3	-1	-8	-3	·	·	·	·
CCCCCCNC(=O)O[C@H]1Cn2c(=O)n(CCCCCC)c(=O)n2[C@@H]2CN(S(=O)(=O)c3ccc(C)cc3)C[C@]12O	-8	20*	-8	11*	14	4	40*	22*
CC(C)(C)C(=O)NC1CC2CCCC(C1)N2C(=O)Nc1ccc(Cl)cc1 (centres undefined)	-1	-10	-10	-8	·	·	·	·
O=C(Nc1cnn(Cc2ccc(F)cc2)c1)C(c1ccccc1)c1ccccc1	0	23*	-5	14*	3	1	22*	14*
COc1ccc(OC)c(NC(=O)CCCSc2ccccc2)c1	0	9	-3	-3	·	·	·	·
CC(NC(=O)COC(=O)c1cc(NS(=O)(=O)c2ccc(Cl)c([N+](=O)[O-])c2)ccc1O)C1CC2CCC1C2 (centres undefined)	2	22*	0	8.8*	9	2	38*	17*
COc1ccc(NS(=O)(=O)c2cccc(NC(=O)CCC(=O)c3ccc(Cl)cc3)c2)cc1	1	30*	0	14*	7	2	34*	19*
CCO[C@H]1OC(C(=O)Nc2ccccc2)=C[C@@H](c2ccc(C(F)(F)F)cc2)[C@@H]1CCCO	4	27*	-4	15*	4	1	30*	18*
Cc1ccc(S(=O)(=O)NCCC(=O)NCCOc2ccccc2)cc1	-2	-9	4	-4	·	·	·	·
O=C(Cc1ccccc1)NNC(=S)Nc1ccccc1	5	-5	4	-8	·	·	·	·
CCOC(=O)c1c(CSc2ccc(C)cc2)oc2ccc(O)cc12	0	30*	-4	13*	12	4	46*	19*
CCCCN1CC(O)=C(c2nc3ccccc3[nH]2)C1=N	-5	5	26	0	·	·	·	·
O=C(CSc1ccc2ccccc2c1Br)Nc1cccc(S(=O)(=O)NC2=NCCCCC2)c1	-2	35*	-4	14*	5	2	28*	20*
CCCn1c(SCC(=O)N2c3ccccc3Sc3ccccc32)nc2ccccc21	-14	26*	-25	10*	3	0	17	11*
CC(=O)c1sc(Nc2ccc(Oc3ccccc3)cc2)nc1C	-7	-76	4	-23	·	·	·	·
COc1ccc(C(=O)Nc2nc(-c3cccs3)cs2)cc1	-6	21*	9	10*	9	3	-10	3
Cn1cc2cc(NC(N)=S)ccc2n1	-8	-22	-6	-6	·	·	·	·
Cc1ccc(NC(=O)CSc2ncn[nH]2)cc1	1	5	-1	0	·	·	·	·
O=C(Nc1nc2c(Cl)cccc2s1)C1CC1	-1	-5	37	6	·	·	·	·
COc1ccc(CN2CC(=O)N3[C@H]4c5ccc(OC)cc5OC[C@@H]4[C@H](c4ccccc4)[C@]3(C)C2=O)cc1	2	12	-1	3	·	·	·	·
COc1ccc(N=C2SC(CC(=O)Nc3cccc(Cl)c3)C(=O)N2Cc2ccco2)cc1 (centres undefined)	-5	21*	-4	14*	9	3	23*	16*
CCOC(=O)C1=CCN(S(=O)(=O)c2ccccc2C)C1c1ccc(F)cc1 (centres undefined)	-8	-12	-4	1	·	·	·	·
C[C@H](CO)N1C[C@H](C)[C@H](CN(C)C(=O)NC2CCCCC2)Oc2cc(-c3cccnc3)ccc2S1(=O)=O	1	-14	6	-6	·	·	·	·
COc1ccc(C2CC2/C(=N/O)c2ccccc2)cc1 (centres undefined)	5	-4	4	1	·	·	·	·
Cc1ccc([N+](=O)[O-])cc1-c1[nH]c(-c2ccc(O)c(O)c2)nc1-c1ccccc1	-25	21*	-45	8.8*	6	2	28*	13*
SMILES	NPR2 activator	ADAM10 inh	GC-A act	ADAM17 inh	ADAM10 confirm	ADAM17 ctr	ADAM10 counter	ADAM17 confirm
COc1ccc(NC(=O)Nc2ccc3c(c2)C(=O)N([C@@H](C)CO)C[C@@H](C)[C@@H](CN(C)S(=O)(=O)c2cccs2)O3)cc1	-2	21*	3	8.8*	0	0	19	12*
COC(=O)c1sccc1NC(=O)CSc1ccccc1NS(=O)(=O)c1ccc(Br)cc1	-3	21*	-6	11*	3	2	10	6
COC(=O)CN1CCN(C(=O)c2nocc2C)CC1	4	-2	3	-1	·	·	·	·
COc1ccc(-n2c(SCC(=O)NCc3cccs3)nc3[nH]ncc3c2=O)cc1	0	-1	1	2	·	·	·	·
Cc1ccc(-n2c(SCC(=O)Nc3ccc(OCc4ccccc4)cc3)nnc2-c2cnccn2)cc1	-1	6	-1	4	·	·	·	·
COc1cccc(CCNC(=O)C2CCC(=O)N(C3CC3)C2)c1OC (centres undefined)	6	-8	1	-4	·	·	·	·
CC(C)(C)OC(=O)NCCCC[C@H](NC(=O)c1[nH]cnc1C(=O)Nc1ccccc1)C(=O)OC(C)(C)C	2	36*	2	11*	4	2	44*	22*
CC(O)(c1cccc(F)c1)c1nc(-c2cccc(C(F)(F)F)c2)cs1 (centres undefined)	-3	23*	0	11*	7	2	45*	28*
C#CCN(C(=O)c1cc(COc2cccc(C(F)(F)F)c2)on1)C1CCCCC1	-1	24*	4	10*	8	3	55*	19*
CCCn1nnc(NC(=O)/C=C/c2cc(Br)ccc2OC)n1	5	-42	9	-21	·	·	·	·

Screens from PubChem BioAssay.
